Data from the supplement of paper PMC8728848.
This excerpt belongs to a sample that is enriched for the strongest signals.

Legend:
Experiment in all cases: glycan array binding signal (z-score within array); higher = stronger binding
Details in all cases: glycan notation: IUPAC condensed, linker removed
Fuc(a1-2)Gal = molecular target: Fuc(a1-2)Gal
Procedure, shortened: (§1)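 Glycan array binding is given as a within-array Z-score, which can be read as non-binding when negative. The arrays, 3228 of them, came from the Consortium for Functional Glycomics database and were retained only where the protein sequence was available. Z-scores were averaged across arrays of the same protein sequence at different concentrations or buffers and across linkers.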

[1] = molecular target: Fuc(a1-2)Gal(b1-3)GlcNAc(b1-3)GalNAc
Procedure, shortened: as §1

[2] = molecular target: Fuc(a1-2)Gal(b1-4)GlcNAc(b1-3)[Fuc(a1-3)[Gal(b1-4)]GlcNAc(b1-6)]Gal(b1-4)Glc
Procedure, shortened: as §1

[3] = molecular target: Fuc(a1-2)[Gal(a1-3)]Gal(b1-4)Glc
Procedure, shortened: as §1

[4] = molecular target: Fuc(a1-2)[GalNAc(a1-3)]Gal
Procedure, shortened: as §1

[5] = molecular target: Fuc(a1-2)[GalNAc(a1-3)]Gal(b1-3)GlcNAc(b1-2)Man(a1-3)[Fuc(a1-2)[GalNAc(a1-3)]Gal(b1-3)GlcNAc(b1-2)Man(a1-6)]Man(b1-4)GlcNAc(b1-4)[Fuc(a1-6)]GlcNAc
Procedure, shortened: as §1

[6] = molecular target: Fuc(a1-2)[GalNAc(a1-3)]Gal(b1-4)GlcNAc(b1-2)Man(a1-3)[Fuc(a1-2)[GalNAc(a1-3)]Gal(b1-4)GlcNAc(b1-2)Man(a1-6)]Man(b1-4)GlcNAc(b1-4)[Fuc(a1-6)]GlcNAc
Procedure, shortened: as §1

[7] = molecular target: Fuc(a1-2)[GalNAc(a1-3)]Gal(b1-4)[Fuc(a1-3)]GlcNAc
Procedure, shortened: as §1

[8] = molecular target: Fuc(a1-2)[GalNAc(a1-3)]Gal(b1-4)[Fuc(a1-3)]GlcNAc(b1-3)GalNAc
Procedure, shortened: as §1

[9] = molecular target: Fuc(a1-3)[GalNAc(b1-4)]GlcNAc
Procedure, shortened: as §1

[10] = molecular target: Gal(a1-3)Gal(b1-3)GlcNAc(b1-2)Man
Procedure, shortened: as §1

[11] = molecular target: Gal(a1-3)Gal(b1-3)GlcNAc(b1-6)GalNAc
Procedure, shortened: as §1

[12] = molecular target: Gal(a1-3)Gal(b1-4)[Fuc(a1-3)]GlcNAc
Procedure, shortened: as §1

Gal(a1-3)GalNAc = molecular target: Gal(a1-3)GalNAc
Procedure, shortened: as §1

[13] = molecular target: Gal(a1-3)[Gal(a1-4)]Gal(b1-4)GlcNAc
Procedure, shortened: as §1

Gal(a1-4)Gal(b1-4)Glc = molecular target: Gal(a1-4)Gal(b1-4)Glc
Procedure, shortened: as §1

[14] = molecular target: Gal(b1-3)GalNAc(a1-3)[Fuc(a1-2)]Gal(b1-4)Glc
Procedure, shortened: as §1

[15] = molecular target: Gal(b1-3)GalNAc(b1-4)Gal(b1-4)Glc
Procedure, shortened: as §1

[16] = molecular target: Gal(b1-3)GlcNAc(b1-3)Gal(b1-3)GlcNAc
Procedure, shortened: as §1

[17] = molecular target: Gal(b1-3)GlcNAc(b1-3)Gal(b1-4)GlcNAc(b1-3)Gal(b1-4)GlcNAc(b1-2)[Gal(b1-3)GlcNAc(b1-3)Gal(b1-4)GlcNAc(b1-3)Gal(b1-4)GlcNAc(b1-6)]Man(a1-6)[Gal(b1-3)GlcNAc(b1-3)Gal(b1-4)GlcNAc(b1-3)Gal(b1-4)GlcNAc(b1-2)Man(a1-3)]Man(b1-4)GlcNAc(b1-4)[Fuc(a1-6)]GlcNAc
Procedure, shortened: as §1

[18] = molecular target: Gal(b1-3)GlcNAc(b1-6)Gal(b1-4)GlcNAc
Procedure, shortened: as §1

Gal(b1-4)Glc6S = molecular target: Gal(b1-4)Glc6S
Procedure, shortened: as §1

[19] = molecular target: Gal(b1-4)GlcNAc(b1-2)Man(a1-3)[Gal(b1-4)GlcNAc(b1-2)Man(a1-6)][Gal(b1-4)GlcNAc(b1-4)]Man(b1-4)GlcNAc(b1-4)[Fuc(a1-6)]GlcNAc
Procedure, shortened: as §1

[20] = molecular target: Gal(b1-4)GlcNAc(b1-6)Gal(b1-4)GlcNAc
Procedure, shortened: as §1

[21] = molecular target: Gal3S(b1-4)[Fuc(a1-3)]Glc6S
Procedure, shortened: as §1

Gal6P(b1-4)GlcNAc = molecular target: Gal6P(b1-4)GlcNAc
Procedure, shortened: as §1

Gal6S(b1-3)GlcNAc = molecular target: Gal6S(b1-3)GlcNAc
Procedure, shortened: as §1

Gal6S(b1-4)Glc = molecular target: Gal6S(b1-4)Glc
Procedure, shortened: as §1

GalNAc(a1-3)GalNAc = molecular target: GalNAc(a1-3)GalNAc
Procedure, shortened: as §1

[22] = molecular target: GalNAc(b1-3)Gal(a1-4)Gal(b1-4)GlcNAc
Procedure, shortened: as §1

GalNAc(b1-4)GlcNAc = molecular target: GalNAc(b1-4)GlcNAc
Procedure, shortened: as §1

GlcA(b1-3)GlcNAc = molecular target: GlcA(b1-3)GlcNAc
Procedure, shortened: as §1

[23] = molecular target: GlcNAc(a1-3)Gal(b1-4)GlcNAc
Procedure, shortened: as §1

[24] = molecular target: GlcNAc(b1-3)Gal(b1-4)GlcNAc(b1-3)Gal(b1-4)GlcNAc(b1-2)Man(a1-3)[GlcNAc(b1-3)Gal(b1-4)GlcNAc(b1-3)Gal(b1-4)GlcNAc(b1-2)Man(a1-6)]Man(b1-4)GlcNAc(b1-4)GlcNAc
Procedure, shortened: as §1

[25] = molecular target: GlcNAc(b1-3)Gal(b1-4)GlcNAc(b1-3)Gal(b1-4)GlcNAc(b1-3)Gal(b1-4)GlcNAc(b1-2)Man(a1-3)[GlcNAc(b1-3)Gal(b1-4)GlcNAc(b1-3)Gal(b1-4)GlcNAc(b1-3)Gal(b1-4)GlcNAc(b1-2)Man(a1-6)]Man(b1-4)GlcNAc(b1-4)GlcNAc
Procedure, shortened: as §1

[26] = molecular target: GlcNAc(b1-4)[GlcNAc(b1-6)]GalNAc
Procedure, shortened: as §1

GlcNAc(b1-6)GalNAc = molecular target: GlcNAc(b1-6)GalNAc
Procedure, shortened: as §1

[27] = molecular target: Neu5Ac(a2-3)Gal(b1-3)GlcNAc(b1-2)Man(a1-3)[GlcNAc(b1-4)][Neu5Ac(a2-3)Gal(b1-3)GlcNAc(b1-2)Man(a1-6)]Man(b1-4)GlcNAc(b1-4)GlcNAc
Procedure, shortened: as §1

[28] = molecular target: Neu5Ac(a2-3)Gal(b1-4)GlcNAc(b1-2)[Neu5Ac(a2-3)Gal(b1-4)GlcNAc(b1-6)]Man(a1-6)[Neu5Ac(a2-3)Gal(b1-4)GlcNAc(b1-2)Man(a1-3)][GlcNAc(b1-4)]Man(b1-4)GlcNAc(b1-4)GlcNAc
Procedure, shortened: as §1

[29] = molecular target: Neu5Ac(a2-3)Gal(b1-4)GlcNAc(b1-3)Gal(b1-4)GlcNAc(b1-3)Gal(b1-4)GlcNAc
Procedure, shortened: as §1

[30] = molecular target: Neu5Ac(a2-3)Gal(b1-4)GlcNAc(b1-3)Gal(b1-4)[Fuc(a1-3)]GlcNAc
Procedure, shortened: as §1

[31] = molecular target: Neu5Ac(a2-3)Gal(b1-4)[Fuc(a1-3)]GlcNAc(b1-6)[Neu5Ac(a2-3)Gal(b1-3)]GalNAc
Procedure, shortened: as §1

[32] = molecular target: Neu5Ac(a2-3)[GalNAc(b1-4)]Gal(b1-4)GlcNAc
Procedure, shortened: as §1

[33] = molecular target: Neu5Ac(a2-6)Gal(b1-4)GlcNAc(b1-2)Man(a1-3)[Neu5Ac(a2-6)Gal(b1-4)GlcNAc(b1-2)Man(a1-6)]Man(b1-4)GlcNAc(b1-4)GlcNAc
Procedure, shortened: as §1

[34] = molecular target: Neu5Ac(b2-6)Gal(b1-4)GlcNAc
Procedure, shortened: as §1

[35] = molecular target: Neu5Ac9Ac(a2-6)Gal(b1-4)GlcNAc
Procedure, shortened: as §1

B1: AT3G09350(27) (Arabidopsis thaliana), Q84J81 (protein)
chain: MAKDGPNWDGLLKWSLSHADGTRPTRQLSEEDRKWFMEAMQSQTVDVVKRMKEITLVMQTPEQVLVEHGVTPEDIQDLLDELQEHVESIDMANDLHSIGGLVPLLSFLKNSHANIRAKAADVVSTIVQNNPRSQELVMETNALESLLSNFTSDTDIHARTQALGAISSLIRHNKPGVTAFKLANGYAGLRDALASDSVRFQRKALNLLQYLLQEDDSDRSIATGLGFPRVMMHLASSDDAEIREAALRGLLELSREKNDGSSSIDKSDEKLRQLLEERIKGITLMSQEDLETVKEERQLVDLLWSICYNEPSSLREKGLVVLPGEDALPPDVASKLFEPPLRASAANRNATEKKDEPMKLLGP
glycan array binding signal (z-score) (Fuc(a1-2)Gal): -0.113 | glycan array binding signal (z-score) [1]: 0.676 | glycan array binding signal (z-score) [2]: -0.595 | glycan array binding signal (z-score) [3]: 2.16 | glycan array binding signal (z-score) [4]: -0.506 | glycan array binding signal (z-score) [5]: -0.677 | glycan array binding signal (z-score) [6]: 0.007 | glycan array binding signal (z-score) [7]: 0.498 | glycan array binding signal (z-score) [8]: 5.85 | glycan array binding signal (z-score) [9]: 3.56 | glycan array binding signal (z-score) [10]: 0.248 | glycan array binding signal (z-score) [11]: -0.449 | glycan array binding signal (z-score) [12]: -0.122 | glycan array binding signal (z-score) (Gal(a1-3)GalNAc): 2.5 | glycan array binding signal (z-score) [13]: 8.94 | glycan array binding signal (z-score) (Gal(a1-4)Gal(b1-4)Glc): 2.11 | glycan array binding signal (z-score) [14]: -0.346 | glycan array binding signal (z-score) [15]: 1.91 | glycan array binding signal (z-score) [16]: -0.089 | glycan array binding signal (z-score) [17]: -0.059 | glycan array binding signal (z-score) [18]: 3.05 | glycan array binding signal (z-score) (Gal(b1-4)Glc6S): 0.57 | glycan array binding signal (z-score) [19]: -0.391 | glycan array binding signal (z-score) [20]: 3.1 | glycan array binding signal (z-score) [21]: -0.174 | glycan array binding signal (z-score) (Gal6P(b1-4)GlcNAc): -0.424 | glycan array binding signal (z-score) (Gal6S(b1-3)GlcNAc): -0.146 | glycan array binding signal (z-score) (Gal6S(b1-4)Glc): -0.106 | glycan array binding signal (z-score) (GalNAc(a1-3)GalNAc): -0.182 | glycan array binding signal (z-score) [22]: 4.3 | glycan array binding signal (z-score) (GalNAc(b1-4)GlcNAc): 7.59 | glycan array binding signal (z-score) (GlcA(b1-3)GlcNAc): -0.957 | glycan array binding signal (z-score) [23]: -0.46 | glycan array binding signal (z-score) [24]: 0.28 | glycan array binding signal (z-score) [25]: 0.057 | glycan array binding signal (z-score) [26]: -0.008 | glycan array binding signal (z-score) (GlcNAc(b1-6)GalNAc): 0.847 | glycan array binding signal (z-score) [27]: -0.8 | glycan array binding signal (z-score) [28]: -0.435 | glycan array binding signal (z-score) [29]: 0.446 | glycan array binding signal (z-score) [30]: -0.305 | glycan array binding signal (z-score) [31]: 0.415 | glycan array binding signal (z-score) [32]: -0.121 | glycan array binding signal (z-score) [33]: 0.535 | glycan array binding signal (z-score) [34]: 0.639 | glycan array binding signal (z-score) [35]: -0.732
